Rows were chosen to be rich in hits. Some 2.1% of all compounds tested hit in one or more screens of this group.
Casp6 inh: human caspase-6 inhibitors, primary screen, biochemical, VEID-R110 fluorescence, single point, set 2. purified caspase-6, Z-VEID-R110 cleavage fluorescence. P55212. inhibition, % at 12.5 µM. 350,000 compounds, 0.53% hits. AID 686996, 2013;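 active = mean inhibition across replicates at least about 35%, with every replicate also reaching that limit, limit read from the data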;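 also: 0% = median of neutral control wells and 100% = no fluorescence left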
SIRT5 block: SIRT5 desuccinylase inhibitors, primary screen, biochemical, fluorescence imaging, single point, set 5; 330,000 compounds, 1.1% hits; NAD-dependent protein deacylase sirtuin-5, mitochondrial (Homo sapiens), Q9NXA8; Purified SirT5, succinyl-peptide AMC, trypsin-coupled fluorescence; inhibition, % at 15 µM; in the data active = inhibition above about 15%
ARNT-TACC3 inh: disruptors of ARNT/TACC3 protein interaction, primary screen, biochemical, AlphaScreen, single concentration | Transforming acidic coiled-coil-containing protein 3 (Homo sapiens), Q9Y6A5 | AlphaScreen His-ARNT PAS-B/GST-TACC3 binding, luminescence; TACC3 fragment carries E629A point mutation | inhibition, % at 9.99 µM | 390,000 compounds, 0.66% hits | AID 623870, 2012;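 active = mean inhibition of replicates at least 50% and at least half of replicates each reaching 50%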;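 also: 0% = complete ARNT plus TACC3 wells and 100% = ARNT alone without TACC3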
NSD2 HMT inh: NSD2 histone methyltransferase inhibitors, primary screen, biochemical, AlphaScreen, single concentration, set 2; Histone-lysine N-methyltransferase NSD2 (Homo sapiens), O96028; NSD2 peptide methylation, 120 min; inhibition, % at 12.5 µM; 310,000 compounds, 0.54% hits; AID 743445, 2014; in the data active = inhibition above about 50%
Target sequence (O96028 whole entry, looked up): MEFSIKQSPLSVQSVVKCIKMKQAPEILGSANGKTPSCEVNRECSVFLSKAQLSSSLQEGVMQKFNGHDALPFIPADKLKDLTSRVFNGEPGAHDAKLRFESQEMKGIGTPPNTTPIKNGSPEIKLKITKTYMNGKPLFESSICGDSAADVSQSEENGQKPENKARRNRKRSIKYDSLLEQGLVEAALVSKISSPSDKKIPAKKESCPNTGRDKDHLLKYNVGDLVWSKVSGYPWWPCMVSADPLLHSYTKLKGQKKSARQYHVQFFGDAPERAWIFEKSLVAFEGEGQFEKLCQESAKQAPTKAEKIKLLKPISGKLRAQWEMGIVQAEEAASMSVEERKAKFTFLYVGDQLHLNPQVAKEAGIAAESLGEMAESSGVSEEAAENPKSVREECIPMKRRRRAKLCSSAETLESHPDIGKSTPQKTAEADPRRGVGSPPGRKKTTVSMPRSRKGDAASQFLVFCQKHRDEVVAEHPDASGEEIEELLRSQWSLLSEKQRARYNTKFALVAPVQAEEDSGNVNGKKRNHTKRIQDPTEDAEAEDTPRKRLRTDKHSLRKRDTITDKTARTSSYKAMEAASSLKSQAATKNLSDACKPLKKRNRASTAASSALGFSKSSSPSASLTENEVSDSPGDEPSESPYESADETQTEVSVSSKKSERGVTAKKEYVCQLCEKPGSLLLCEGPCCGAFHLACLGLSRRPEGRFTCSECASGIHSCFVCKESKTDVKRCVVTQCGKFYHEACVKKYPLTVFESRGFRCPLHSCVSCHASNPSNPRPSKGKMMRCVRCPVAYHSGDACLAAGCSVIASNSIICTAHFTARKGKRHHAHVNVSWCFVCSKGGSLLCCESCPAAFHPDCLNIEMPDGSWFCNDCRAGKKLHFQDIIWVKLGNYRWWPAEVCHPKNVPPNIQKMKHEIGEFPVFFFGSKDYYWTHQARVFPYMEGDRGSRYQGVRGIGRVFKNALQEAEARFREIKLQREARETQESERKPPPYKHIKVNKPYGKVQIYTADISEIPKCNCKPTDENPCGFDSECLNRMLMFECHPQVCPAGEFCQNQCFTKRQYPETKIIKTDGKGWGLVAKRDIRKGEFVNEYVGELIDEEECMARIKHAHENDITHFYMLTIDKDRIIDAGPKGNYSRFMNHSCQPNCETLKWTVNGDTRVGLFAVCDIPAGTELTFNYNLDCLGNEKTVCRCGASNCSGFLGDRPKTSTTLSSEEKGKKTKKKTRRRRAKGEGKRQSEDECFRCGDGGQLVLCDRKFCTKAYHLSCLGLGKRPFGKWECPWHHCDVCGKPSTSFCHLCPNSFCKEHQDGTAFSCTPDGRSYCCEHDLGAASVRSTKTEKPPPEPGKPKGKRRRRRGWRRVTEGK
PfHsp90 yeast 2: growth inhibition of PfHsp90-expressing yeast, primary screen, antimalarial PfHsp90 inhibitor project, S. cerevisiae, BacTiter-Glo luminescence, single point, set 2; 310,000 compounds, 0.32% hits; inhibition, % at 9.4 µM; AID 504621, 2011; BacTiter-Glo ATP, 48 h; yeast lacking PDR1 and PDR3 efflux regulators;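 active = every replicate shows inhibition above about 80%, whatever the replicate mean, limit read from the data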;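 also: 0% = DMSO neutral controls and 100% = 20 µM radicicol positive controls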
The depositor's hits bear a star; x = not tested or not shown.

SMILES	Casp6 inh	SIRT5 block	ARNT-TACC3 inh	NSD2 HMT inh	PfHsp90 yeast 2
NNC(=S)Nc1cccc(-c2n[nH]c(=S)o2)c1	1.4	18.3*	24.6	-21.9	-9.9
NC(=N\N=Cc1ccccc1)/C(N)=N/N=Cc1ccccc1	4.2	x	x	-1.1	x
C[C@H]1CCCCO[C@H](CN(C)Cc2ccc(Cl)c(Cl)c2)[C@@H](C)CN([C@@H](C)CO)C(=O)c2cc(NS(=O)(=O)c3ccc(F)cc3)ccc2O1	1.8	15.0*	x	x	x
CN(c1ccc(OCC(=O)Nc2cc(Cl)ccc2C(=O)O)cc1)S(=O)(=O)c1ccc(F)cc1	36.3*	1.4	-12.6	8.1	-9.1
CCCC#Cc1ccc2c(c1)O[C@@H](CN(C)C(=O)Nc1ccc(OC)cc1)[C@@H](C)CN([C@H](C)CO)S2(=O)=O	-0.7	6.2	-2.1	x	x
COc1cc([N+](=O)[O-])cc(/C=N\NC(=O)C2COc3ccccc3O2)c1O (stereo unspecified)	3.3	1.9	71.6*	-0.6	-17.4
CC(C)=C[C@@H]1C[C@H](C)[C@H]2CC[C@H](C)c3c(O[C@@H]4O[C@@H](C)[C@@H](O)[C@@H](O)[C@@H]4O)c(O)c(C)c1c32	x	x	-0.7	x	104.9*
CC1=C(C)/C(=N\OS(=O)(=O)c2ccc(C)cc2)C=CC1=O	x	x	-5.8	3.2	109.8*
COC(=O)CC1=C(C)C(=O)CC2C(C)(C)CCCC12C (stereo unspecified)	1.6	18.1*	-5.1	x	-2.2
Cc1ccc(NC(=O)C(c2ccccc2)N2CCN(CC(=O)N3CCOCC3)CC2)cc1Cl (stereo unspecified)	46.7*	-9.8	-8.8	8.6	-0.8
Oc1[nH]c2ccccc2c1N=Nc1ccccn1	-0.7	1.4	0.3	-0.5	9.5
CCOC(=O)/C(=C\C=C\N1CCOCC1)C(C)=O	19.2	15.8*	-4.6	-4.0	-40.1
Cc1ccc(C)c(/C=C/C(=O)c2ccccc(=O)c2O)c1	x	x	4.0	9.3	103.2*
CCC(=O)N(C)C[C@H]1Oc2cc(C3=CCCC3)ccc2S(=O)(=O)N([C@H](C)CO)C[C@H]1C	-4.5	4.0	15.6	x	x
C[C@H](CO)N1C[C@H](C)[C@@H](CN(C)C(=O)Nc2ccccc2)Oc2ccc(NC(=O)Nc3cccc4ccccc34)cc2CC1=O	1.9	0.4	1.1	x	x
CCN1[C@@H]2c3ccc(-c4cccc(F)c4)c(=O)n3C[C@H]1[C@H](CO)[C@H]2C(=O)NCC1CC1	2.8	-3.2	8.1	x	x
C[C@H](NC(=O)C[C@H]1C[C@H]2c3cc(NC(=O)NC4CCCCC4)ccc3O[C@H]2[C@H](CO)O1)c1ccccc1	-0.3	-1.4	0.5	x	x
CN(C)/C=C/C(=O)c1ccc(Cl)c([N+](=O)[O-])c1	0.0	16.6*	-2.2	-2.1	4.4
O=C1C(NS(=O)(=O)c2cccs2)=C(N2CCOCC2)C(=O)c2ccccc21	7.1	-0.1	10.8	33.5	7.3
COc1ccc(S(=O)(=O)N(C)C[C@H]2Oc3cc(C#CC4CCCC4)ccc3S(=O)(=O)N([C@@H](C)CO)C[C@H]2C)cc1	-2.2	3.7	-1.3	x	x
COc1ccccc1NC(=O)N1CCN(c2cccc(C(F)(F)F)c2)CC1	3.2	18.3*	-1.4	-2.9	x
CCN(Cc1ccccc1)C(=O)CSc1nc(C)cc(=O)[nH]1	1.5	22.4*	-3.9	12.4	-6.7
C[C@@H]1CN([C@H](C)CO)S(=O)(=O)c2ccc(C#CC3CCCC3)cc2O[C@H]1CN(C)C	2.3	101.4*	24.1	x	x
CC(=O)N1CCCc2cc(S(=O)(=O)CCC(=O)N3CCN(c4cccc(C)c4)C(C)C3)ccc21 (stereo unspecified)	22.8	4.2	1.2	x	6.5
Cc1cc(=O)oc(C)c1C(=O)OCC(=O)c1ccc2ccccc2c1	x	x	7.5	-1.1	16.6
SMILES	Casp6 inh	SIRT5 block	ARNT-TACC3 inh	NSD2 HMT inh	PfHsp90 yeast 2
CCNC(=O)C[C@@H]1CC[C@H]2[C@@H](COC[C@H](O)CN2C(=O)c2cccnc2)O1	-0.8	17.4*	8.0	x	x
COc1ccc(CN2C[C@@H](C)[C@H](OC)CN(C)C(=O)c3cc(NC(=O)c4nc5ccccc5s4)ccc3OC[C@H]2C)cc1	-1.9	x	25.8	x	x
COCC(=O)Nc1ccc2c(c1)OC[C@H](C)N(Cc1ccccc1F)C[C@H](C)[C@H](OC)CN(C)C2=O	-2.3	0.5	x	x	x
C[C@H]1CN([C@@H](C)CO)C(=O)c2cccc(NC(=O)CCCCCC(=O)Nc3ccccc3N)c2O[C@@H]1CN(C)Cc1ccc2c(c1)OCO2	1.7	3.3	20.2	x	x
O=C(c1ccc([N+](=O)[O-])cc1)N(c1ccccn1)c1ccccn1	-3.9	20.4*	1.0	0.8	x
O=C(C[C@@H]1CC[C@@H]2[C@H](COC[C@@H](O)CN2Cc2ccc(F)cc2)O1)N1CCc2ccccc2C1	1.6	3.0	4.2	x	x
COc1ccc2c3c(n(C)c2c1)[C@H](CO)NCC31CCN(CC2CC2)CC1	-0.8	3.5	x	x	x
Oc1ccc(N=Nc2c(O)ccc3ccccc23)cc1	3.4	1.6	8.4	x	126.8*
Clc1ccccc1C(c1ccccc1)(c1ccccc1)n1ccnc1	0.1	1.5	4.6	x	89.9*
COc1ccc(S(=O)(=O)N(C)C[C@@H]2OCCCC[C@H](C)Oc3ccc(NS(=O)(=O)c4ccc(C)cc4)cc3C(=O)N([C@@H](C)CO)C[C@H]2C)cc1	-2.4	3.6	-3.7	x	x
C[C@H](CO)N1C[C@H](C)[C@H](CN(C)Cc2ccncc2)Oc2cc(C#CC(C)(C)O)ccc2S1(=O)=O	5.1	-3.4	-4.3	x	x
O=C(CSCC(=O)N1CCCCC1)Nc1nc(-c2ccc(Cl)s2)cs1	0.5	2.2	-11.1	x	107.9*
COc1cc(N=c2ssnc2Cl)cc(OC)c1	x	x	4.2	3.6	-49.7
CCOc1ccc(CCNC(=O)c2cccc(S(=O)(=O)N3CCN(C(C)=O)CC3)c2)cc1OCC	-1.3	20.8*	2.7	-0.4	-1.5
CN1CCN(c2cc(CNC[C@H]3O[C@@H](n4cnc5c(=O)[nH]c(N)nc54)[C@H](O)[C@@H]3O)ccc2F)CC1	54.0*	-4.4	x	x	x
CC12CC(c3ccccc3O1)C(/C(N)=N/NC(=O)c1ccc(F)cc1)C(=O)N2 (stereo unspecified)	-0.7	16.1*	x	x	-12.2
O=C(C[C@H]1C=C[C@H](NC(=O)c2ccccc2)[C@H](CO)O1)NCCc1ccncc1	41.0*	1.8	2.3	x	x
CC(C)NC(=O)N(C)C[C@@H]1Oc2ccc(NS(=O)(=O)c3cn(C)cn3)cc2C(=O)N([C@H](C)CO)C[C@@H]1C	0.8	-2.9	-1.2	x	x

Assay outcomes: PubChem, Broad Institute
